A short description of test [1]: inhibitors of mutant huntingtin aggregation, primary screen, imaging, exon1htt(103Q)mCFP cells, high-content imaging (AID 483;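 active = visual image review flags a hit and inhibition of aggregation exceeds 20%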;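 also: compound exposure lasted 3 days before fixation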;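 as to nuclei count: percent of the per-plate median nuclei count of sample wells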). Particulars: exon1htt(103Q)mCFP cell line, aggregate imaging, at 2 µM; inhibition of aggregation: stronger effect = higher value; nuclei count: measured here: cell count, toxicity.
A short description of test [2]: inhibitors of E-selectin induction by TNFa, primary screen, imaging, HUVEC, immunofluorescence, MLSMR starter and 10KST1 sets (AID 487;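 active = visually confirmed hit in the image check and inhibition above 20%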;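 as to inhibition: signal is fraction of cell area covered by stained E-selectin grains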;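 as to nuclei count: 100% = median nuclei count of all wells on the same plate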). Particulars: HUVEC TNFalpha-induced E-selectin immunofluorescence imaging, at 2 µM; inhibition: stronger effect = higher value; nuclei count: measured here: cell number, toxicity.
Test [3] is described as follows: DUSP6 inhibitors restoring Erk phosphorylation by chemical complementation, primary imaging in DUSP6-transfected HeLa (AID 609;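 active = compounds giving at least 50% inhibition in the cell-based MKP-3 phosphatase rescue imaging test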;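 as to inhibition: phospho-Erk level distribution per well compared with pooled transfected vehicle control wells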). Particulars: HeLa MKP-3 transfected, phospho-Erk imaging KS statistic, at 10 µM, cells stimulated with TPA for 15 min.
For test [4], the target named is Dual specificity protein phosphatase 6 (Homo sapiens) (UniProt Q16828). Described as above. The conditions noted are these: HeLa MKP-3 transfected, phospho-Erk imaging KS statistic; at 10 µM; stronger effect = higher value; cells stimulated with TPA for 15 min.
Dual specificity protein phosphatase 6 (Homo sapiens), sequence (Q16828 whole entry, looked up): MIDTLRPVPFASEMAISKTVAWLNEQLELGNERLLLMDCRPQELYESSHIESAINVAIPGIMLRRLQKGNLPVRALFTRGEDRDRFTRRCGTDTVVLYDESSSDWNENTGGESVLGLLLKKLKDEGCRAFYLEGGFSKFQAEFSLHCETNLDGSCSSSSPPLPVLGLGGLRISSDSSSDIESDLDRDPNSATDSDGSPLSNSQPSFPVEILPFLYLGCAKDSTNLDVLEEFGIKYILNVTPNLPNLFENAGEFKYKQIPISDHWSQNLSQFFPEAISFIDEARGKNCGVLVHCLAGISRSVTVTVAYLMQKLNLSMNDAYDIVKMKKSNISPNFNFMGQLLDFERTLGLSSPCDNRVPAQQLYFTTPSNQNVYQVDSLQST
The target in test [5] is Voltage-gated potassium channel subunit beta-2 (Rattus norvegicus) (UniProt P62483). Put plainly: KvBeta enzyme negative modulators, primary screen, biochemical, NADPH fluorescence (AID 622;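 active = fluorescence slope higher than the sample average by over 3 SD, cut at about -0.22 in these data, passing the limit was not always enough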;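 also: slope of raw intensity against log time taken from 70 to 1610 s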). Particulars: recombinant KvBeta, 4-cyanobenzaldehyde reduction, at 10 µM, stronger effect = higher value.
Voltage-gated potassium channel subunit beta-2 (Rattus norvegicus), sequence (P62483 whole entry, looked up): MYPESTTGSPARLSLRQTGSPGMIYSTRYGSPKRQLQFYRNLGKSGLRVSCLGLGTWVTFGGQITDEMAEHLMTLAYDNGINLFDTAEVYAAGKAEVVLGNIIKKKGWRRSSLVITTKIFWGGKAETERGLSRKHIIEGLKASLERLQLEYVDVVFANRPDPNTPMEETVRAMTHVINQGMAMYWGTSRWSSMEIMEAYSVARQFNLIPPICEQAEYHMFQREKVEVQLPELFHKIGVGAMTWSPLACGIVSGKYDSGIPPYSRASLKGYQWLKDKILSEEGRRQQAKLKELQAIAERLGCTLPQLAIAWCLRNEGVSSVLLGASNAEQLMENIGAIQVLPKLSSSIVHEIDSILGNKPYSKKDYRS
The target is the same in test [6]. Put plainly: KvBeta positive modulators, primary screen, biochemical, NADPH fluorescence (AID 623;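 active = NADPH fluorescence slope more negative than the mean of all samples by about 3 SD, 99.7% confidence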;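 also: fluorescence intensity change per second fitted from 20 to 320 s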). Particulars: Recombinant KvBeta, NADPH fluorescence decrease slope, 10 min; at 10 µM; stronger effect = lower value.
In test [7] the target is Alpha-2C adrenergic receptor (Homo sapiens) (UniProt P18825). As to the kind of experiment: modulators of alpha2C/GIRK thallium flux, primary screen, cell-based, HEK293 alpha2C/GIRK1/2 (AID 624;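 active = fluorescence slope after compound addition differing from the mean of all screened samples at 99.7% confidence, in either direction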;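 also: slope of fluorescence ratio to pre-addition baseline per second over 15 to 24 s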). Particulars: thallium flux BTC fluorescence, at 10 µM, actives lie on both sides.
Alpha-2C adrenergic receptor (Homo sapiens), sequence (P18825 whole entry, looked up): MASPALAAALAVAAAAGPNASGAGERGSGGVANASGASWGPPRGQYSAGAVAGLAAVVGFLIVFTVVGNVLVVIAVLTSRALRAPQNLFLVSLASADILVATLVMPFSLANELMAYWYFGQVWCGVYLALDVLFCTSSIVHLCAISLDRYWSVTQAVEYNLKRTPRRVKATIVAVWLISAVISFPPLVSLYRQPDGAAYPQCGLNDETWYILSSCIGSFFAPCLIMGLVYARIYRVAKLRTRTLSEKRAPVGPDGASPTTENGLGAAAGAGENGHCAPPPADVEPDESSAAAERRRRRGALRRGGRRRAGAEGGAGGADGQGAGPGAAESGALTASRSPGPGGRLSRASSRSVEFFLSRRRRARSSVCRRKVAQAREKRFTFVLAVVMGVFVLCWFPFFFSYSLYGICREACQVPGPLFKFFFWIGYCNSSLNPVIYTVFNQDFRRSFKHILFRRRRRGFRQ
Test [8] in a line: inhibitors of larval lipid processing in zebrafish, primary screen, whole organism, PED6 fluorescence, gall bladder and intestine (AID 686;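 active = a full or partial loss of lipid-probe fluorescence in the fish gall bladder, intestine or both, judged by eye; inactive = no fluorescence loss, or compound toxic to the fish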;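 also: larvae 5 to 7 days old with five fish per well; signal comes from phospholipase A2 cleavage of quenched PED6 carried via bile; overnight exposure to compound and PED6 before scoring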). Particulars: Zebrafish larvae PED6 lipid processing, fluorescence scoring; screened at 20 µM (by protocol).
Test [9] in a line: inhibitors of Chlamydomonas gravitaxis, primary screen, whole organism, Chlamydomonas reinhardtii, WT vs cilia-less mutant, absorbance, 96-well (AID 463189).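 Also: 0% = wild type cc124 cells in DMSO and 100% = ciliumless bld1 mutant cells.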 Particulars: OD600 absorbance, 2 days, at 10 µM, stronger effect = higher value.
Test [10] in a line: inhibitors of Sendai virus-induced IRF3 signaling, primary screen, TLR/RLR signaling modifier project, cell-based, Sendai virus stimulus, luciferase, 10K MLSCN set (AID 602276;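 active = inhibition at or above 50% at 10 µM; inactive = inhibition below 50%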;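 also: firefly luciferase from ISG56 promoter only with Renilla not read in this screen; 0% = Sendai virus plus DMSO and 100% = medium plus DMSO without virus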). The conditions noted are these: HEK293 RL24 IRF3 luciferase reporter, at 10 µM, stronger effect = higher value. (In a reporter assay the amount or activity of a reporter protein is the signal.)
Test [11] is described as follows: inhibitors of poly I:C-induced TLR3 signaling, primary screen, cell-based, poly I:C stimulus, luciferase, 10K MLSCN set (AID 602277;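 active = inhibition of the reporter signal at or above 50%; inactive = inhibition below 50%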). The conditions noted are these: HEK293-TLR3 RL24 IRF3 luciferase reporter, at 10 µM, stronger effect = higher value.
Setting [12] is: measured here: cell density z-score.
The mark [13] stands for this setting: measured here: nuclear c-Myc green intensity z-score.
Setting [14] is: measured here: nuclear pErk red intensity z-score, stronger effect = higher value.

Several values for one entry are separate records, joined by “and”; a condition that tells them apart may be missing. Equal entries are not always repeated. Activity calls are given as the source filed them.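 The calls were made as follows, unless noted: active = inhibition at or above 50% relative to wild type and mutant plate controls; inactive = inhibition below 50%.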

For `CCCCNC(=O)NS(=O)(=O)c1ccc(C)cc1`, the inhibition of aggregation in test [1] was 10.9% (inactive). Further, the nuclei count came out at 99.2% in test [1] and 107% in test [2]. Also, the inhibition (in general, the change of the read-out against control, counted positive when it falls) in test [2] is -56.6% (inactive); in [4], 9.37% (inactive); in test [9] it was 7.5% (inactive) and 29.4% (inactive); in [10] it was -6.27% (inactive); in test [11] it was 5.7% (inactive). Moreover, the z-score in test [3] (setting [12]) is 0.542; in test [3] (setting [13]), -0.348; in test [3] (setting [14]), -1.78. Also, the fluorescence slope in test [5] is -0.454 (inactive). In addition, the NADPH fluorescence slope in [6] is 3.1e-05 (inactive). For the same compound, the slope in [7] was 0.00531 (inactive). For the same compound, in test [8], the outcome was inactive.
Regarding `CC(C)NCC(O)COc1ccc(CC(N)=O)cc1` (stereo not given), the inhibition of aggregation in test [1] was -3.8% (inactive). Also, the nuclei count is 97.3% in test [1] and 135% in test [2]. The inhibition in test [2] was -96.5% (inactive); in test [4] it was -2.46% (inactive); in test [9], -6.18% (inactive) and -8.19% (inactive); in test [10] it was -12.5% (inactive); in test [11], -8.56% (inactive). The z-score in test [3] (setting [12]) is -1.26; in [3] (setting [13]), -0.177; in test [3] (setting [14]), -0.441. The fluorescence slope in test [5] was -0.47 (inactive). The NADPH fluorescence slope in test [6] is 1.8e-05 (inactive). Further, in [7], the slope is 0.00481 (inactive). In addition, the compound was classed as inactive in [8].
Regarding `Oc1c(Cl)cc(Cl)cc1Sc1cc(Cl)cc(Cl)c1O`, the inhibition of aggregation in test [1] was 13.7% (inactive). Moreover, the nuclei count was 90% in [1] and 117% in test [2]. Also, the inhibition in test [2] is -49.8% (inactive); in [4], 1.48% (inactive); in test [9], 155% (active); in [10] it was 10.6% (inactive); in test [11], -53.7% (inactive). The z-score in test [3] (setting [12]) is -0.357; in test [3] (setting [13]) it was -0.512; in test [3] (setting [14]) it was 0.181. Besides, the fluorescence slope in [5] is -0.478 (inactive). Also, the NADPH fluorescence slope in [6] was -6e-05 (inactive). Also, the slope in test [7] is 0.00369 (inactive). Besides, in test [8], the outcome was inactive.
On to `CCC(=O)O[C@]1(C(=O)CCl)[C@@H](C)C[C@H]2[C@@H]3CCC4=CC(=O)C=C[C@]4(C)[C@@]3(F)[C@@H](O)C[C@@]21C`, for which the inhibition of aggregation in [1] was -20.8% (inactive). Further, the nuclei count in test [1] was 56.7%; in test [2] it was 116%. The inhibition is -5.8% (inactive) in [2]; 3.45% (inactive) in test [4]; 18.1% (inactive) in [9]; -10.2% (inactive) in test [10]; -4.89% (inactive) in test [11]. The z-score was -0.246 in test [3] (setting [12]), 0.687 in test [3] (setting [13]) and 0.17 in [3] (setting [14]). In addition, in test [5], the fluorescence slope was -0.528 (inactive). Besides, in test [6], the NADPH fluorescence slope is -3.3e-05 (inactive). Moreover, the slope in test [7] is 0.00421 (inactive). The compound was called inactive in [8].
`Clc1ccc(Cn2c(CN3CCCC3)nc3ccccc32)cc1`: the inhibition of aggregation in test [1] is 13.4% (inactive). In addition, the nuclei count in test [1] turned out to be 112%; in [2], 133%. Besides, the inhibition is -57.5% (inactive) in [2]; 1.48% (inactive) in test [4]; 2.55% (inactive) and 22.9% (inactive) in [9]; 16.5% (inactive) in test [10]; 28.2% (inactive) in test [11]. Also, the z-score in [3] (setting [12]) stood at 0.217; in test [3] (setting [13]) it was 0.404; in [3] (setting [14]), 0.417. Moreover, the fluorescence slope in test [5] was -0.551 (inactive). Besides, the NADPH fluorescence slope in test [6] was -3.2e-05 (inactive). Further, the slope in [7] was 0.00478 (inactive). For the same compound, the outcome in [8] is “inactive; toxic”.
As for `OCCOCCN1CCN(C(c2ccccc2)c2ccc(Cl)cc2)CC1` (stereo not given), in [1], the inhibition of aggregation was 2.8% (inactive). The nuclei count in test [1] was 101%; in test [2], 139%. The inhibition in test [2] is -65.7% (inactive); in [4] it was -0.828% (inactive); in [9], -13.4% (inactive); in test [10], 14.5% (inactive); in test [11], 34.4% (inactive). Also, the z-score in [3] (setting [12]) is -1.36; in test [3] (setting [13]), 1.18; in test [3] (setting [14]) it was 1.19. The fluorescence slope in test [5] was -0.46 (inactive). Further, in [6], the NADPH fluorescence slope is 2.2e-05 (inactive). Moreover, the slope in test [7] was 0.00446 (inactive). Further, the compound was called inactive in [8].
Take `Cc1cccc(CN2CCN(C(c3ccccc3)c3ccc(Cl)cc3)CC2)c1` (stereo not given): the inhibition of aggregation in test [1] is -13.4% (inactive). For the same compound, the figures for the nuclei count in [1] and in [2] were 103% and 122%, respectively. Further, the inhibition is -28.5% (inactive) in test [2]; 1.48% (inactive) in [4]; -15.7% (inactive) in test [9]; 6.06% (inactive) in test [10]; 30.8% (inactive) in test [11]. In addition, the z-score in test [3] (setting [12]) was -0.832; in test [3] (setting [13]), -0.304; in test [3] (setting [14]), -0.398. In addition, the fluorescence slope in test [5] was -0.508 (inactive). For the same compound, in test [6], the NADPH fluorescence slope is -3.3e-06 (inactive). Also, in test [7], the slope was 0.00615 (inactive). Besides, the outcome in test [8] was inactive.
Consider `COc1cc(C2C(C#N)=C(N)Oc3cc(N)ccc32)cc(OC)c1OC` (stereo not given), for which, in [1], the inhibition of aggregation is -94.1% (inactive). Further, the nuclei count in test [1] came out at 1.6%; in [2], 80.5%. In addition, the inhibition in test [2] is -83.7% (inactive); in [4] it was 2.92% (inactive); in [9], 4.51% (inactive); in test [10], 46.4% (inactive); in [11], 88.5% (active). Besides, the z-score in test [3] (setting [12]) is 0.957; in test [3] (setting [13]), -0.28; in [3] (setting [14]) it was -0.643. Besides, the fluorescence slope in test [5] was -0.434 (inactive). For the same compound, the NADPH fluorescence slope in [6] is 1e-06 (inactive). Moreover, the slope in [7] was 0.00523 (inactive). In addition, the result in test [8] was inactive.
Regarding `OC(CCN1CCCCC1)(c1ccccc1)C1CCCCC1` (stereo not given), the inhibition of aggregation in test [1] is 11.9% (inactive). The nuclei count in [1] was found to be 107%; in [2], 119%. Also, the inhibition is -31.1% (inactive) in test [2]; 21.2% (inactive) in [4]; 1.25% (inactive) and 22.1% (inactive) in test [9]; 0.614% (inactive) in test [10]; -5.26% (inactive) in [11]. In addition, the z-score in test [3] (setting [12]) is 0.0708; in test [3] (setting [13]), 1.69; in [3] (setting [14]), -1.17. The fluorescence slope in test [5] is -0.528 (inactive). The NADPH fluorescence slope in [6] was -8.4e-05 (inactive). The slope in [7] is 0.00465 (inactive). The outcome in test [8] was inactive.
Consider `Cc1cc(C)nc(NS(=O)(=O)c2ccc(N)cc2)n1`, for which, in [1], the inhibition of aggregation is -9.6% (inactive). Further, the nuclei count in [1] was found to be 104%; in test [2], 107%. The inhibition was -28.5% (inactive) in test [2]; -3.03% (inactive) in test [4]; -15% (inactive) in test [9]; 15.1% (inactive) in test [10]; 26.9% (inactive) in test [11]. The z-score was -0.395 in test [3] (setting [12]), 0.0726 in [3] (setting [13]) and -0.14 in [3] (setting [14]). In test [5], the fluorescence slope was -0.51 (inactive). Also, the NADPH fluorescence slope in test [6] was -5.4e-05 (inactive). For the same compound, the slope in test [7] is 0.00415 (inactive). The compound was called inactive in [8].
Take `CN(C)CCC(c1ccc(Br)cc1)c1ccccn1` (stereo not given): in test [1], the inhibition of aggregation was -6% (inactive). Moreover, the results for the nuclei count in [1] and in test [2] were 111% and 109%, respectively. For the same compound, the inhibition is -39% (inactive) in test [2]; -6.41% (inactive) in test [4]; 0.349% (inactive) and -9.79% (inactive) in test [9]; 5.43% (inactive) in test [10]; 31.9% (inactive) in test [11]. Moreover, the z-score is -1.33 in [3] (setting [12]), -0.476 in test [3] (setting [13]) and 0.326 in test [3] (setting [14]). Moreover, the fluorescence slope in test [5] was -0.467 (inactive). In [6], the NADPH fluorescence slope is -6.3e-05 (inactive). Also, the slope in [7] is 0.00532 (inactive). Further, the result in test [8] was inactive.

Values taken from PubChem BioAssay.
